# According to PubChem BioAssay (NCI):
# The panel holds about 79,000 compounds, 15% with a hit somewhere; the sample as a whole holds those more often. Unmarked numbers belong to inactive results. Activity calls are given as the source filed them. Rule as the data show it: active = growth inhibition above about 70%; inactive = the rest.
# Experiments:
# [1] = NCI Yeast Anticancer Drug Screen. Data for the rad52 strain (AID 147);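 also: 0% = growth of vehicle-treated control cultures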; details: S. cerevisiae rad52 mutant growth inhibition, stronger effect = higher value
# Method in brief: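 Read-out: growth inhibition versus vehicle-treated controls. Cells were a DNA repair-deficient yeast strain treated with compounds.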
# [2] = NCI Yeast Anticancer Drug Screen. Data for the wt1 strain (AID 149);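 also: 0% = growth of vehicle-treated wt1 cultures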; details: S. cerevisiae wt1 strain (SPY 50644) growth inhibition, stronger effect = higher value
# Method in brief: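 Using yeast strain wt1, compound-induced growth inhibition was determined against vehicle-treated cultures.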
# [3] = NCI Yeast Anticancer Drug Screen. Data for the mgt1 strain (AID 153); details: S. cerevisiae mgt1 mutant growth inhibition, stronger effect = higher value
# Method in brief: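 mgt1 yeast grown with test compound; read-out is growth inhibition versus vehicle-treated cultures.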
# [4] = NCI Yeast Anticancer Drug Screen. Data for the rad50 strain (AID 155);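 also: 0% = growth of vehicle-only cultures of the same strain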; details: S. cerevisiae rad50 strain growth inhibition, stronger effect = higher value
# Method in brief: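 Relative growth inhibition (compound vs vehicle) was measured in yeast with a defined repair-gene alteration.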
# [5] = NCI Yeast Anticancer Drug Screen. Data for the mec2-1 strain (AID 157); details: S. cerevisiae mec2-1 strain, stronger effect = higher value
# Method in brief: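 Yeast mec2-1 mutant treated with compound. Readout: growth inhibition vs vehicle controls.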
# [6] = NCI Yeast Anticancer Drug Screen. Data for the rad14 strain (AID 159);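 also: 0% = growth of vehicle-treated control cultures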; details: S. cerevisiae rad14 strain growth inhibition, stronger effect = higher value
# Method in brief: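 Screen for anticancer potential: a yeast strain altered in DNA damage repair is grown with compound, and reduced growth is quantified against vehicle controls.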
# [7] = NCI Yeast Anticancer Drug Screen. Data for the sgs1 mgt1 strain (AID 161);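 also: 0% = growth of cultures given vehicle only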; details: S. cerevisiae sgs1 mgt1 strain, stronger effect = higher value
# Method in brief: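 Inhibition of yeast growth, normalised to vehicle-treated controls, is reported for a strain bearing genetic alterations in DNA damage repair.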
# [8] = NCI Yeast Anticancer Drug Screen. Data for the CLN2oe strain (AID 163);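 also: 0% = growth of vehicle-only control cultures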; details: S. cerevisiae CLN2oe strain, stronger effect = higher value
# Method in brief: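 Read-out: yeast growth inhibition, expressed relative to vehicle-only controls. The strain bears an engineered cell-cycle alteration.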
# [9] = NCI Yeast Anticancer Drug Screen. Data for the cln2 rad14 strain (AID 165);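 also: 0% = growth equal to vehicle treated cultures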; details: S. cerevisiae cln2 rad14 strain, stronger effect = higher value
# Method in brief: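 cln2 rad14 yeast strain; compound exposure; growth inhibition read vs vehicle controls.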
# [10] = NCI Yeast Anticancer Drug Screen. Data for the bub3 strain (AID 167); details: S. cerevisiae bub3 mutant strain, stronger effect = higher value
# Method in brief: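 Screening used yeast with an engineered genetic alteration affecting cell cycle control. Compound-exposed cultures were compared with vehicle cultures, and reduced growth was taken as inhibition.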
# [11] = NCI Yeast Anticancer Drug Screen. Data for the wt2 strain (AID 169);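 also: 0% = growth of vehicle-treated yeast cultures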; details: S. cerevisiae wt2 strain growth inhibition, stronger effect = higher value
# Method in brief: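 Read-out: growth inhibition versus vehicle-treated control cultures after compound exposure of the yeast strain.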
# [12] = NCI Yeast Anticancer Drug Screen. Data for the mlh1 strain (AID 171);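 also: 0% = growth of vehicle-treated control cultures of the same strain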; details: S. cerevisiae mlh1 strain growth inhibition, stronger effect = higher value
# Method in brief: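 Read-out: growth inhibition versus vehicle controls. Strain: engineered yeast with a defined DNA repair or cell cycle defect, compound-treated.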
# [13] = NCI Yeast Anticancer Drug Screen. Data for the sgs1 strain (AID 173);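 also: 0% = growth of vehicle-only control cultures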; details: S. cerevisiae sgs1 mutant, stronger effect = higher value
# Method in brief: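 Read-out: yeast growth inhibition relative to vehicle controls, following compound exposure of a strain with a defined DNA repair/cell cycle alteration.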
# [14] = NCI Yeast Anticancer Drug Screen. Data for the mlh1 rad18 strain (AID 175); details: S. cerevisiae mlh1 rad18 strain growth inhibition, stronger effect = higher value
# Method in brief: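 Yeast w/ defined DNA-repair lesions; compound exposure; growth vs vehicle controls → % inhibition.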
# [15] = NCI Yeast Anticancer Drug Screen. Data for the rad18 strain (AID 177); details: S. cerevisiae rad18 mutant growth inhibition, stronger effect = higher value
# Method in brief: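 Readout: growth inhibition vs vehicle controls. Cells: genetically altered yeast strain, DNA repair defect.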
# [16] = at 5.0 µM (retest, dose inferred, filed as 0.5)
# [17] = at 50.0 µM (retest, dose inferred, filed as 5.0)
smiles,measurement,setting,value
Cc1ccc2c(c1N)C(=O)c1ccccc1C2=O,growth inhibition,[1]; at 1.2 µM,8%
same,growth inhibition,[1]; at 3.7 µM,22%
same,growth inhibition,[1]; at 11.0 µM,47%
same,growth inhibition,[1]; at 33.0 µM,73% (active)
same,growth inhibition,[1]; at 100.0 µM,73% (active)
same,growth inhibition,[2]; at 1.2 µM,-3%
same,growth inhibition,[2]; at 3.7 µM,-1%
same,growth inhibition,[2]; at 11.0 µM,6%
same,growth inhibition,[2]; at 33.0 µM,5%
same,growth inhibition,[2]; at 100.0 µM,5%
same,growth inhibition,[3]; at 1.2 µM,-3%
same,growth inhibition,[3]; at 3.7 µM,-3%
same,growth inhibition,[3]; at 11.0 µM,6%
same,growth inhibition,[3]; at 33.0 µM,-8%
same,growth inhibition,[3]; at 100.0 µM,6%
same,growth inhibition,[4]; at 1.2 µM,5%
same,growth inhibition,[4]; at 3.7 µM,19%
same,growth inhibition,[4]; [16],59%
same,growth inhibition,[4]; at 11.0 µM,40%
same,growth inhibition,[4]; at 33.0 µM,62%
same,growth inhibition,[4]; [17],91% (active)
same,growth inhibition,[4]; at 50.0 µM,30.5%
same,growth inhibition,[4]; at 100.0 µM,63%
same,growth inhibition,[5]; at 1.2 µM,2%
same,growth inhibition,[5]; at 3.7 µM,4%
same,growth inhibition,[5]; [16],8%
same,growth inhibition,[5]; at 11.0 µM,8%
same,growth inhibition,[5]; at 33.0 µM,11%
same,growth inhibition,[5]; [17],36%
same,growth inhibition,[5]; at 50.0 µM,42%
same,growth inhibition,[5]; at 100.0 µM,15%
same,growth inhibition,[6]; at 1.2 µM,3%
same,growth inhibition,[6]; at 3.7 µM,5%
same,growth inhibition,[6]; at 11.0 µM,8%
same,growth inhibition,[6]; at 33.0 µM,9%
same,growth inhibition,[6]; at 100.0 µM,16%
same,growth inhibition,[7]; [16],7%
same,growth inhibition,[7]; [17],42%
same,growth inhibition,[7]; at 50.0 µM,45.2%
same,growth inhibition,[8]; at 1.2 µM,-4%
same,growth inhibition,[8]; at 3.7 µM,-3%
same,growth inhibition,[8]; at 11.0 µM,-4%
same,growth inhibition,[8]; at 33.0 µM,-4%
same,growth inhibition,[8]; at 100.0 µM,6%
same,growth inhibition,[9]; [16],6%
same,growth inhibition,[9]; [17],14%
same,growth inhibition,[9]; at 50.0 µM,40.8%
same,growth inhibition,[10]; at 1.2 µM,2%
same,growth inhibition,[10]; at 3.7 µM,13%
same,growth inhibition,[10]; [16],-9%
same,growth inhibition,[10]; at 11.0 µM,31%
same,growth inhibition,[10]; at 33.0 µM,37%
same,growth inhibition,[10]; [17],62%
same,growth inhibition,[10]; at 50.0 µM,61.4%
same,growth inhibition,[10]; at 100.0 µM,35%
same,growth inhibition,[11]; at 1.2 µM,-3%
same,growth inhibition,[11]; at 3.7 µM,1%
same,growth inhibition,[11]; at 11.0 µM,6%
same,growth inhibition,[11]; at 33.0 µM,10%
same,growth inhibition,[11]; at 100.0 µM,8%
same,growth inhibition,[12]; at 1.2 µM,-3%
same,growth inhibition,[12]; at 3.7 µM,-1%
same,growth inhibition,[12]; at 11.0 µM,10%
same,growth inhibition,[12]; at 33.0 µM,5%
same,growth inhibition,[12]; at 100.0 µM,4%
same,growth inhibition,[13]; at 1.2 µM,-4%
same,growth inhibition,[13]; at 3.7 µM,-3%
same,growth inhibition,[13]; at 11.0 µM,1%
same,growth inhibition,[13]; at 33.0 µM,7%
same,growth inhibition,[13]; at 100.0 µM,5%
same,growth inhibition,[14]; [16],15%
same,growth inhibition,[14]; [17],45%
same,growth inhibition,[14]; at 50.0 µM,71.8% (active)
same,growth inhibition,[15]; at 1.2 µM,-4%
same,growth inhibition,[15]; at 3.7 µM,1%
same,growth inhibition,[15]; at 11.0 µM,5%
same,growth inhibition,[15]; at 33.0 µM,3%
same,growth inhibition,[15]; at 100.0 µM,13%
